From PubChem
In the library only some 5% were active in any assay of this set; here they are far more common.
VACV Venus inh: qHTS for Stage-Specific Inhibitors of Vaccinia Orthopoxvirus: Venus Reporter Primary qHTS; Vaccinia virus Venus reporter expression, fluorescence; Potency, µM (top dose mostly 36.5 µM), for inactives: at the top dose activity change, negative = inhibition, hits mostly inhibitors; 330,000 compounds, 0.46% hits; calls by dose curve; tested in A549 cells; further: potency means the concentration at half of the fitted maximal effect; nearly all actives have a fitted effect of over 30% in size
HCMV antiviral: qHTS Assay for inhibitors of the human cytomegalovirus (HCMV). AID 1259415, 2018. HFF cells, HCMV-luciferase reporter, 72 h; active compounds read low. 410,000 compounds, 4.5% hits. activity change, negative = inhibition, % at 57.5 µM; in the data active means activity change below about -60%; inconclusive means no clear call, values can overlap the other calls; inactive means above about -39%
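HFF cells seeded 16 h at 37C, treated with compounds, infected with luciferase-reporter HCMV at MOI 1 PFU/cell; luciferase read at 72 h post infection, normalized to buffer-only and Salinomycin controls.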
Tb PYK inh: qHTS of Trypanosoma Brucei Inhibitors | pyruvate kinase (Trypanosoma brucei), Q57TT1 | TbPYK enzyme, Kinase-Glo Plus ATP luminescence, 45 min | Potency, µM (doses to about 76.8 µM), for the others: at the top dose activity, negative = inhibition, usual class: inhibitors | 410,000 compounds, 0.12% hits | AID 624173, 2012; further: potency means the concentration at half of the fitted maximal effect; nearly all actives have a fitted effect of over 50% in size
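ADP (130 uM final) triggers the TbPYK reaction after compound addition; incubation is 45 min at room temperature. Kinase-Glo Plus is then added and luminescence imaged. Normalized data are fitted to concentration-effect curves.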
LmPK inhibitor: qHTS Assay for Inhibitors of Leishmania Mexicana Pyruvate Kinase (LmPK) | Q27686 | 290,000 compounds, 0.37% hits | Potency, µM (highest dose often 57.5 µM), without a hit: at the highest dose activity change, negative = inhibition, actives largely listed as inhibitors | purified LmPK, Kinase-Glo ATP luminescence, 1 h; further: potency means the concentration at half of the fitted maximal effect
Target sequence (Q27686 whole entry, looked up): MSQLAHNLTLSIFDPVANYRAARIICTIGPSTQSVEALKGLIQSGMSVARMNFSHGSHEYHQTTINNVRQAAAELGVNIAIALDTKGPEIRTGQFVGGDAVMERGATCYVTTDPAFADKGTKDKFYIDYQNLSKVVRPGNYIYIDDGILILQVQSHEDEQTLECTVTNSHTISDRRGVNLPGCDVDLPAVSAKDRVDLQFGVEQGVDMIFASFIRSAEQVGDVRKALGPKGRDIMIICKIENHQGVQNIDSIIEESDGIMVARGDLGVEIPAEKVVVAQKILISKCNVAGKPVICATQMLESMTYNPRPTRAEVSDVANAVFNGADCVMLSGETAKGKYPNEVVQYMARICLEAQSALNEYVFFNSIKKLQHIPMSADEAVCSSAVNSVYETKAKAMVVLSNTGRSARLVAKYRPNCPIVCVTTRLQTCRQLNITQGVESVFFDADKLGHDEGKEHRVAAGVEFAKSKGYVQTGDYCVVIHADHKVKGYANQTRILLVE
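Purified LmPK (0.1 nM) converted ADP (0.1 mM) to ATP with PEP (0.5 mM) in imidazole buffer pH 7.2 with KCl and MgCl2, 1 h at room temperature. ATP was read by Kinase-Glo luminescence; data normalized to uninhibited and no-enzyme controls.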
Vaccinia mCherry: qHTS for Stage-Specific Inhibitors of Vaccinia Orthopoxvirus: mCherry Reporter Primary qHTS; 310,000 compounds, 0.63% hits; Vaccinia virus mCherry reporter infection, fluorescence; Potency, µM (top dose mostly 36.5 µM), inactives show top-dose activity change, negative = inhibition, hits mostly inhibitors; calls by dose curve; tested in A549 cells; further: potency means the concentration at half of the fitted maximal effect; nearly all actives have a fitted effect of over 35% in size
Active calls of the source: *; i = inactive; u = inconclusive; x = no result given; ! = not active in a repeat; [ ] = another dose, or the depositor's remark. Unless noted, the call rests on the fitted dose curve; in most records, active means well fitted curve in the direction sought with a large enough effect; inconclusive means small, poorly fitted or top-dose-only effect, or another doubt; inactive means no such curve, though single readings can be large; an effect the other way counts as inactive or inconclusive. On the % scale 0 is the no-effect control and ±100 the full control effect.

SMILES	VACV Venus inh	HCMV antiviral	Tb PYK inh	LmPK inhibitor	Vaccinia mCherry
COc1ccc(SCC(=O)c2cc(C)c(OC(=S)N(C)C)c(C)c2)cc1	-13.2%	-18.9	-9.7%	5.8%	-3.6%
COc1ccc(-c2csc(C(C)(O)c3ccc(OC)cc3)n2)cc1 (stereo unspecified)	-15.5%	-23.6	2.8%	x	11.8%
C=C(C)CSc1cc(C)nc2c(-c3ccccc3)c(C)nn12	x	-84.8*	u	0.7%	x
O=C(Nc1cccc(S(=O)(=O)NC2=NCCC2)c1)c1cc(-c2ccccn2)nc2ccccc12	x	0.0	-10.8%	6.5%	x
O=C(CN1CCN(Cc2ccccc2F)C1=O)NCc1ccccc1	11.1%	12.1	4.0%	x	18.6%
COc1ccc(CNC(=O)C2CCN(c3nnc(C)c4c(C)n(-c5ccc(C)cc5)nc34)CC2)cc1	-13.8%	-107.0*	9.0%	x	-16.8%
CCC(C)NC(=O)c1cn(CC)c2cc(N3CCN(C(=O)c4ccco4)CC3)c(F)cc2c1=O (stereo unspecified)	u	-22.9	-2.6%	5.8%	5.01µM*
NS(=O)(=O)c1ccc(NC(=O)Nc2ccc(C(F)(F)F)cc2)cc1	-20.2%	-65.7*	0.3%	-0.1%	-4.1%
Cc1cc(OCC(=O)Nc2ccncc2)cc(C)c1Cl	x	-63.6*	7.5%	1.8%	x
N#Cc1nc(COc2ccc(F)cc2)oc1N1CCC(Cc2ccccc2)CC1	x	-22.4	0.4%	1.6%	x
Cc1ccc(N(CC(=O)Nc2ccccc2-c2ccccc2)S(=O)(=O)c2ccccc2)cc1	u	-69.9*	2.0%	-1.1%	x
COc1ccc(CCNC(=O)c2ccc3c(c2)N(Cc2cc(C)ccc2C)C(=O)c2ccccc2S3=O)cc1OC (stereo unspecified)	-19.7%	-11.4	3.9%	x	-26.6%
COCCN(C(=O)CCC(=O)Nc1nccs1)C(C(=O)NC(C)(C)C)c1ccc(F)cc1 (stereo unspecified)	-3.2%	9.0	-1.0%	-0.7%	-19.9%
C=CCn1c(NCc2ccc3c(c2)OCO3)nc2ccccc21	-16.7%	88.5	0.3%	1.4%	x
CC(C)Nc1nc(-c2ccccn2)nc(-c2ccccc2)c1C#N	-7.5%	-67.3*	-5.0%	1.1%	-18.2%
CN(C)S(=O)(=O)Oc1cc(Cl)ccc1C(=O)Nc1ccc(F)cc1F	-1.9%	-39.8	-5.6%	6.1%	i
CCCCCn1c2c(c(=N)c3ccccc31)CCC2	2.8%[7.34 µM]	-96.4*	1.7%	-6.2%	i[7.34 µM]
Cc1oc2c(c1C(=O)c1ccccc1)C(=O)C(=O)c1ccccc1-2	u	-102.9*	-3.2%	3.3%	x
CCCCNC(=O)c1ccc2c(c1)ncn2-c1cc(OC)ccc1OC	-11.0%	34.0	9.3%	x	i
CCC(C)C1=CC(=Nc2c(C)n(C)n(-c3ccccc3)c2=O)C=C(C(C)CC)C1=O (stereo unspecified)	-10.6%	-30.6	-2.0%	-19.3%	-15.8%
O=C(NCCCN1CCCC1=O)c1ccc(OCc2ccccc2)cc1	x	34.2	4.2%	-9.6%	x
O=C1OCC/C1=C\c1ccc(O)cc1	x	-0.5	0.0%	-1.2%	x
COc1ccccc1NC(=O)CSc1nnc2c3ccccc3n(C(C)C)c2n1	u	-60.9*	0.0%	x	i
COC(=O)/C=c1/s/c(=C(/C#N)C(=O)N2CCCCC2)n(-c2ccccc2)c1=O	-0.2%	-68.8*	-6.6%	-1.0%	-23.4%
Cc1ccc(C(=O)c2ccccc2C(=O)OCC(=O)NCC2CCCO2)cc1 (stereo unspecified)	-9.0%	-21.4	5.4%	3.0%	-5.9%
SMILES	VACV Venus inh	HCMV antiviral	Tb PYK inh	LmPK inhibitor	Vaccinia mCherry
O=C(Nc1ccc(F)cc1)N1CCN(C(=O)c2nsc3ccccc23)CC1	-11.6%	u	-4.1%[15.4 µM]	x	-17.6%
CCNc1nc(Oc2ccc(C(=O)OCC)cc2)nc(SC)n1	x	3.7	-14.8%	7.8%	x
CN(C(=O)c1ccc(NC(=O)Cc2ccc(NC(=O)C3CCCN(C(=O)CCc4ccccc4)C3)cc2)cc1)C1CCCC1 (stereo unspecified)	u	u	1.3%	x	10µM*
NC(=O)c1ccsc1NC(=O)CSc1nnc(Nc2ccccc2)s1	x	-63.1*	-5.5%	1.3%	x
Cc1nn2c(=O)cc(COC(=O)c3ccc(NC(=O)c4cccs4)cc3)nc2s1	u	-99.6*	-2.5%	x	u
CC(C)N(C(=O)[C@H]1C[C@H](CC(=O)NCc2cccc(C(F)(F)F)c2)C(=O)N2CCc3c([nH]c4cc(-c5ccco5)ccc34)[C@]12C)C(C)C	-28.0%	0.0	2.8%	x	u
Cc1ccc(-c2nn(-c3ccccc3)cc2CN(Cc2ccccc2)C(=O)c2ccco2)o1	x	-75.6*	x	-7.2%	x
COC(=O)C1=C(C)NC(C)=C(C(=O)OCCN2CCN(C(c3ccccc3)c3ccccc3)CC2)C1c1cccc([N+](=O)[O-])c1 (stereo unspecified)	x	-64.4*	3.8%	x	x
CN(c1ccccc1)S(=O)(=O)c1cccc(NC(=O)CSc2ncn[nH]2)c1	-28.9%	-68.2*	-18.4%	0.0%	-27.4%
O=C1CS(=O)(=O)C2(C(=O)N(Cc3ccc(F)cc3)c3ccccc32)N1c1cccc(C(F)(F)F)c1 (stereo unspecified)	-7.6%	-76.7*	2.7%	x	-7.9%
Oc1cc(Nc2ccncc2)cc2cccnc12	x	-24.8	-10.3%	x	x
CCOC(=O)N1CCN(c2c(NC3CCN(Cc4ccccc4)CC3)c(=O)c2=O)CC1	-10.9%	-64.2*	-6.7%	0.1%	1.5%
CCCC/C(O)=C/c1nc2ccccc2[nH]c1=O	-18.4%	-78.9*	2.9%	3.0%	x
CCc1ccc(NC(=O)c2ccc(F)c(S(=O)(=O)NCC3COc4ccccc4O3)c2)cc1 (stereo unspecified)	u	-90.7*	-7.4%	6.1%	-22.4%
Cc1ccc(Nc2sc(C(=O)c3ccc(F)cc3)c(N)c2S(=O)(=O)c2ccc(C)cc2)cc1	-19.3%	-7.9	9.6%	x	-22.8%
Cc1ccccc1OCC(=O)Nc1ccccc1C(=O)OCc1cc(=O)n2c(C)csc2n1	-26.0%	-75.4*	0.0%	x	-17.5%
CCn1c(-c2ccccc2Cl)nn(CC(=O)Nc2ccccc2C)c1=S	-14.3%	55.6	-17.3%	-6.9%	x
CCOc1ccc(NC(=O)C(=O)c2cc(C)n(-c3cc(C)cc(C)c3)c2C)cc1	2.7%	-11.7	-13.0%	x	-14.2%
Cc1cc(NC(=O)CC2Oc3ccccc3NC2=O)ccc1Br (stereo unspecified)	-26.2%	-12.8	19.3%	2.8%	-16.3%
O=C(Nc1ccc(Oc2ccccc2)cc1)c1csc(COCCO)n1	-11.5%	-80.6*	4.3%	x	i
Cn1c(=O)c2c(nc(Oc3ccc4ccccc4c3)n2C)n(C)c1=O	x	-76.2*	-2.7%	1.0%	x
COc1ccc(Cl)cc1N/C(N)=N/c1nc(C)cc(C)n1	5.6%	11.9	-3.5%	-3.0%	i
CCCN1CNc2c(c(=O)[nH]c(=S)n2CCc2ccccc2OC)C1	-13.0%	x	x	x	-9.7%
COc1ccc(/C=C/c2ccc3c(Br)ccc(O)c3n2)cc1	-18.7%	u	-5.1%	6.9%	-15.9%
Cc1ccccc1-n1ncc2c(SCC(=O)NC3CCCC3)ncnc21	-19.8%	-72.5*	1.0%	-2.5%	-21.2%
